Source: the supplement of paper PMC3334620
In all, about 33,000 sequences were measured (“E-score (-0.5 to 0.5)”: median about -8e-05, highest 2% from about 0.23 on). What follows is part of a selection rich in the highest values, with near analogues and random picks from the rest.

Each sequence was assayed against T1, Nrg2 (UniProt P38082) (assay: PBM E-score (8-mer binding enrichment) (E-score (-0.5 to 0.5)); higher = stronger / more preferred TF binding). Conditions: protein concentration: 100 nM; construct: GST-full length.
T1 sequence: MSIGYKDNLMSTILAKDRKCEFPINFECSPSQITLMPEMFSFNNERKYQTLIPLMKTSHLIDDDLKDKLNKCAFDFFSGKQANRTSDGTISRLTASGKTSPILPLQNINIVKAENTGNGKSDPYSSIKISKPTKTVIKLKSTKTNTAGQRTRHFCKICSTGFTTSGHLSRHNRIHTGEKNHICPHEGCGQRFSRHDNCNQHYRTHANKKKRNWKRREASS
Protocol: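 Universal 'all 10-mer' protein binding microarrays (Agilent AMADID 015681) probed with GST-tagged S. cerevisiae TFs (full-length or DBD) made by in vitro transcription/translation (PURExpress), about 100-200 nM. Bound TF was detected with fluorescent anti-GST. Each ungapped 8-mer (which stands for itself and its reverse complement) is scored by the PBM enrichment score (E-score), a modified Wilcoxon-Mann-Whitney statistic from -0.5 to +0.5, computed with the Universal PBM Analysis Suite. Scale: above 0.35 generally sequence-specific binding.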

Row | Sequence | PBM E-score
1 | ATCGCGAT | 0.271
2 | CGTCTTGC | 0.0795
3 | GCTATTCC | -0.0857
4 | TCTCTTAA | 0.123
5 | CAGGCCAC | -0.141
6 | CTAATAAA | 0.259
7 | CGAACGGC | -0.0328
8 | AATAAATT | 0.215
9 | AAGGGTCA | 0.149
10 | GAGTCTGA | -0.0871
11 | CACCTGAA | 0.0424
12 | AAATTCGA | -0.0488
13 | AGGCGCGC | 0.0865
14 | ATCTCCAC | -0.0729
15 | GTTAGGCA | -0.146
16 | AGATCTAC | 0.00881
17 | ATATATTA | 0.245
18 | CGACGAAA | 0.0993
19 | ATTCGGTA | 0.074
20 | AAGCTGAG | -0.00374
21 | GGGAGAAC | -0.189
22 | AAGGGTGT | 0.0853
23 | TAGTATCA | 0.283
24 | AACTGACT | -0.167
25 | ACCTCGAT | 0.147

Row | Sequence | PBM E-score
26 | ACCCGCTG | -0.133
27 | ATATCGCG | 0.331
28 | AAGCTAAT | 0.11
29 | CTCAGGGA | 0.319
30 | GATACCTA | 0.256
31 | AATCCCTG | 0.278
32 | CAGCCTAG | 0.0198
33 | AATTATAC | 0.122
34 | GGGGTCAC | -0.0806
35 | AGCACGGG | -0.00766
36 | CCCTGAGA | 0.235
37 | ACCTTCTA | -0.0686
38 | ATCGGAAA | 0.0359
39 | AGTATTAG | 0.273
40 | CAGGCGCA | -0.114
41 | AGACCGTA | -0.242
42 | AATTTATA | 0.201
43 | ATTTGTTC | 0.272
44 | ATCCCCTA | 0.0411
45 | AACTACTG | 0.0512
46 | AAGTAAGG | 0.159
47 | AACGATTC | 0.0537
48 | CCTCCTCC | -0.283
49 | AATAGGAC | 0.0448
50 | TGTTTGAA | -0.00474

Row | Sequence | PBM E-score
51 | AAGTGAGC | -0.0445
52 | TCCCAAAA | 0.0584
53 | CTACTGAG | -0.00592
54 | ACCCTAGC | 0.0587
55 | CAACTTAG | 0.221
56 | GTTATTCA | 0.105
57 | ATCAATAC | 0.136
58 | AACCCCAG | 0.237
59 | GCTAACCA | -0.172
60 | CGCAAAGA | 0.111
61 | AGATTTGG | -0.144
62 | GGCGACAA | -0.0104
63 | ACGGGCGC | 0.0207
64 | CCCCTGGA | 0.0369
65 | AATGCGCA | 0.296
66 | AGCCAGGA | -0.0522
67 | AATACAAT | 0.106
68 | ATCAAAAG | 0.00066
69 | GCGCGCAC | 0.165
70 | CCGCGCCA | -0.00589
71 | GACCCTGC | 0.331
72 | ACGAGTAT | 0.0482
73 | ATATGGCC | -0.0218
74 | ACTCTAGA | -0.0152
75 | TATAGACA | 0.0604

Row | Sequence | PBM E-score
76 | CATATAAG | 0.0579
77 | AATACAAC | 0.185
78 | GGCGGGGA | 0.249
79 | CATTGCAA | -0.00795
80 | ACCGCATC | 0.159
81 | ACAGCTTC | -0.102
82 | GAGGGTCA | -0.227
83 | AGGCGCCG | -0.0298
84 | CAGTACGA | 0.206
85 | CCCATGGA | -0.00741
86 | AGTAAGAG | -0.0249
87 | AACCCGTA | -0.0217
88 | GAAATATA | 0.256
89 | TCAATGCA | -0.183
90 | CTCTCAAC | -0.121
91 | ATCCTCAG | 0.1
92 | CCCTGACC | 0.3
93 | ATCGAGCC | -0.103
94 | AGCGCGAG | 0.0635
95 | AAAAGCGT | -0.0481
96 | CGAAAAGA | 0.199
97 | GAGGCCTC | -0.327
98 | AGTCGACT | 0.243
99 | ACAAGAAC | 0.262
100 | AGTTCTAG | -0.0512

Row | Sequence | PBM E-score
101 | ATTATACC | 0.18
102 | CTAATATA | 0.13
103 | GGAAATGA | 0.25
104 | ATATACAA | 0.237
105 | CAGGGATA | 0.286
106 | GAGACAAA | -0.091
107 | ACGCTAGG | -0.266
108 | AGCTAGCA | -0.191
109 | ACTCCTCA | -0.24
110 | ATTTTCGC | 0.131
111 | TAAATCGA | 0.151
112 | CAAAGCAC | -0.0605
113 | AAGATAGC | 0.0443
114 | AGCAGTGA | 0.234
115 | ACCCCCAG | -0.291
116 | AGATTACG | 0.121
117 | CCCATACG | -0.0789
118 | ACCCGCGT | -0.119
119 | ACTTAGGG | 0.0512
120 | CATTTCCC | 0.201
121 | ACGAAGAC | -0.135
122 | ATTCTTTA | -0.0742
123 | TTATATAA | 0.192
124 | GCCGCGCA | -0.0674
125 | GTATATAC | 0.0119

Row | Sequence | PBM E-score
126 | ATCAAACC | 0.123
127 | AACATAAC | 0.134
128 | GCCGCATA | 0.231
129 | GAGACCAA | 0.241
130 | AGCCTGCA | 0.0137
131 | ATACATAA | 0.0727
132 | AATAATAT | 0.283
133 | CTTACTAA | 0.0213
134 | CAGACGAC | -0.0246
135 | GAAGGACA | -0.00553
136 | AAAACGCG | 0.285
137 | TATGCAAA | -0.0899
138 | CCGCAGAC | -0.105
139 | CTACAGAA | 0.0765
140 | TCCAGCAA | -0.151
141 | AACCCATA | 0.24
142 | AAACCGAT | -0.137
143 | CCTAAGGC | -0.191
144 | AGAATCAT | 0.0757
145 | GGTCTTGA | -0.0327
146 | AAATCGAC | 0.237
147 | CACCGCAG | 0.0838
148 | ATAATCCA | 0.128
149 | AGTATAAA | 0.194
150 | GAGATACA | 0.296

Row | Sequence | PBM E-score
151 | CAAAGGCA | -0.173
152 | ACTACCTG | 0.0949
153 | CTATCTCA | 0.0251
154 | ATACTGTC | 0.256
155 | GATCTCCA | 0.0533
156 | ATAAGAAA | 0.101
157 | ACCGCAGA | -0.0429
158 | ATTAAAAC | 0.241
159 | GGGAACCA | -0.231
160 | AGAACGAA | 0.179
161 | AGCGAACA | 0.0707
162 | GTGACAAC | 0.112
163 | GGACCCTA | 0.305
164 | CAACAGGG | 0.312
165 | ATAAATTA | 0.316
166 | TACTAATA | 0.0648
167 | CCAACCCA | -0.242
168 | CATTCGTA | -0.0996
169 | AAATGCGC | 0.272
170 | GGCGAGCC | -0.0861
171 | ACACTTCA | 0.103
172 | AGTATATG | 0.129
173 | ACCAACAA | 0.245
174 | AGTATTAA | 0.219
